Some test systems named below: NCI-H226 lung; NCI-H322M lung; HOP-62 NSCLC; NCI-H460 lung; HOP-92 NSCLC; NCI-H522 lung; A549/ATCC NSCLC; 786-0 renal; COLO 205 colon; DU-145 prostate; K-562 leukemia; MALME-3M melanoma; MDA-MB-231 breast; RXF 393 renal; SF-268 CNS; SF-295 CNS; SF-539 CNS; UACC-257 melanoma; M14 melanoma.
Test in all cases: NCI-60 one-dose screen, 48 h (100 = growth as untreated, 0 = no growth, -100 = all killed)
Conditions in all cases: 10 µM unless noted

Molecules are shown by their SMILES. About 83,000 compounds went through this panel and 20% of them were active in at least one assay; those are over-represented in the sample as a whole.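 Plates (96-well) were seeded with cells, treated with compound at one concentration, and incubated for 48 hours before percent growth was determined.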 A number with no mark means an inactive call. Active and inactive are the calls of the source. Rule for the calls: active = growth percent below 10; inactive = the rest.

Consider `COc1cc(NC(=O)CSc2nnc(-c3ccc(-c4nc5ccc(Cl)cc5[nH]4)cc3)o2)cc(OC)c1OC`, for which the growth with NCI-H226 lung is 57.3%; in the assay on NCI-H322M lung, 95.2%; in the assay on HOP-62 NSCLC, 65.9%; with NCI-H460 lung, 29%; in the assay on HOP-92 NSCLC, 91.5%; with NCI-H522 lung it was 35%. Also, the growth in the assay on A549/ATCC NSCLC was 70.5%; with 786-0 renal, 56.7%; in the assay on COLO 205 colon, 74.2%; with DU-145 prostate, 96%; in the assay with K-562 leukemia it was 29.5%; with MALME-3M melanoma, 18.1%. In addition, the growth was 60.2% in the assay with MDA-MB-231 breast; 25.8% with RXF 393 renal; 52.9% in the assay with SF-268 CNS; 65% in the assay with SF-295 CNS; 24.1% with SF-539 CNS; 67.2% in the assay on UACC-257 melanoma. Also, the growth in the assay on M14 melanoma was 33.5%.
As to `CCOc1ccccc1[C@H]1C(C(=O)c2ccc(Cl)cc2)C2(N[C@@H]1c1ccccc1)C(=O)Nc1ccccc12` (stereo not given in full), the growth is -18.4% (active) in the assay on NCI-H226 lung; 36.1% with NCI-H322M lung; 32.9% with HOP-62 NSCLC; -36.3% (active) in the assay on NCI-H460 lung; -22.4% (active) with HOP-92 NSCLC; -3.52% (active) with NCI-H522 lung. In addition, the growth with A549/ATCC NSCLC was 57.4%; with 786-0 renal, -16.4% (active); with COLO 205 colon, -81.5% (active); in the assay on DU-145 prostate, 31%; with K-562 leukemia, 0.16% (active); in the assay with MALME-3M melanoma it was -15.9% (active). For the same compound, the growth in the assay on MDA-MB-231 breast is 2.23% (active); in the assay on RXF 393 renal, -66.5% (active); with SF-268 CNS it was 43.9%; with SF-295 CNS, 9.84% (active); with SF-539 CNS it was 28%; in the assay with UACC-257 melanoma, 55.3%. Moreover, in the assay on M14 melanoma, the growth was 15.2%.
For the compound `COc1ccc2c(c1)C(Sc1ccc(Cl)cc1)c1c(nc(N)c(C#N)c1N)O2` (stereo not given), the growth in the assay with NCI-H226 lung was 64.9%; with NCI-H322M lung, 86.4%; with HOP-62 NSCLC it was 61.8%; in the assay with NCI-H460 lung it was 63.2%; with HOP-92 NSCLC it was 76.7%; in the assay with NCI-H522 lung, 54.5%. For the same compound, the growth was 53.7% in the assay on A549/ATCC NSCLC; 61.8% in the assay on 786-0 renal; 87.2% with COLO 205 colon; 86% in the assay on DU-145 prostate; 47.6% with K-562 leukemia; 82.2% in the assay with MALME-3M melanoma. Also, the growth was 56.4% in the assay on MDA-MB-231 breast; 56.4% in the assay on RXF 393 renal; 46% in the assay with SF-268 CNS; 55.7% with SF-295 CNS; 61.8% in the assay on SF-539 CNS; 104% in the assay on UACC-257 melanoma. Further, in the assay with M14 melanoma, the growth was 66.4%.
With `Cn1cc(-c2cc(N)n3nc(-c4c[nH]c5ccccc45)cc3n2)c2cc(F)ccc21`, the growth with NCI-H226 lung was 91.4%; in the assay on NCI-H322M lung, 65.1%; in the assay with HOP-62 NSCLC, -22.1% (active); in the assay on NCI-H460 lung, -23.9% (active); in the assay on HOP-92 NSCLC, 31.3%; with A549/ATCC NSCLC, 13.7%. The growth in the assay with 786-0 renal was -2.12% (active); in the assay with COLO 205 colon it was -47.4% (active); in the assay with DU-145 prostate it was 46.2%; in the assay on K-562 leukemia, 3.57% (active); in the assay on MALME-3M melanoma, 76.8%; with MDA-MB-231 breast it was -52.2% (active). Also, the growth with RXF 393 renal is 148%; in the assay on SF-268 CNS, 65.3%; in the assay on SF-295 CNS it was -50.8% (active); with SF-539 CNS, -61.9% (active); with UACC-257 melanoma, 45.7%; in the assay on M14 melanoma it was -0.365% (active).
Regarding `COc1ccc2[nH]cc(-c3cc(N)n4nc(-c5c[nH]c6ccccc56)cc4n3)c2c1`, the growth with NCI-H322M lung is 18.3%; in the assay with HOP-62 NSCLC it was -45.2% (active); in the assay with NCI-H460 lung, -22.8% (active); in the assay with HOP-92 NSCLC, -1.68% (active); in the assay on NCI-H522 lung it was -65.3% (active); in the assay on A549/ATCC NSCLC it was 1.46% (active). Further, the growth with 786-0 renal was -88.3% (active); with COLO 205 colon, -82.5% (active); in the assay on DU-145 prostate, 42.6%; in the assay on K-562 leukemia, 3.51% (active); in the assay with MALME-3M melanoma, -93.4% (active); in the assay on MDA-MB-231 breast, -69.9% (active). Further, the growth was -72.2% (active) in the assay on RXF 393 renal; 80.4% in the assay on SF-268 CNS; -75.9% (active) with SF-295 CNS; -95.2% (active) in the assay with SF-539 CNS; -92.3% (active) in the assay with UACC-257 melanoma; -58.6% (active) in the assay on M14 melanoma.
Consider `CCOC(=O)c1ccc(NC(=S)NC(=O)c2ccc(NC(=O)C(C)C)cc2OC)cc1`, for which the growth was 22.3% in the assay with NCI-H226 lung; 74.9% with NCI-H322M lung; 53.9% with HOP-62 NSCLC; 44.5% in the assay on NCI-H460 lung; 33.6% in the assay on HOP-92 NSCLC; 30.9% with NCI-H522 lung. In addition, the growth was 80.2% in the assay on A549/ATCC NSCLC; 85.2% with 786-0 renal; 37.5% with COLO 205 colon; 78.2% with DU-145 prostate; 10.7% with K-562 leukemia; 3.16% (active) in the assay with MALME-3M melanoma. Further, the growth in the assay on MDA-MB-231 breast was 47.2%; with RXF 393 renal, 74.2%; in the assay on SF-268 CNS, 68.1%; in the assay on SF-295 CNS it was 36.8%; with SF-539 CNS it was 79.6%; with UACC-257 melanoma it was 42%. For the same compound, the growth in the assay with M14 melanoma is 34.1%.
Consider `c1ccc(CSc2nnc(-c3ccc4nc(-c5ccccc5)[nH]c4c3)o2)cc1`, for which the growth in the assay with NCI-H226 lung was -40.1% (active); in the assay on NCI-H322M lung it was 35.9%; in the assay with HOP-62 NSCLC, -3.53% (active); in the assay with NCI-H460 lung it was -41.3% (active); in the assay on HOP-92 NSCLC, 32.2%; with NCI-H522 lung, 33.7%. Besides, the growth in the assay on A549/ATCC NSCLC was -12.4% (active); in the assay on 786-0 renal, -17.3% (active); in the assay on COLO 205 colon it was 78.3%; in the assay on DU-145 prostate, 21.4%; in the assay on K-562 leukemia, 33.5%; with MALME-3M melanoma, 7.77% (active). Besides, the growth is -12.8% (active) in the assay with MDA-MB-231 breast; -22.1% (active) in the assay with RXF 393 renal; 8.24% (active) in the assay with SF-268 CNS; 17.1% with SF-295 CNS; -39.9% (active) in the assay with SF-539 CNS; 57.6% in the assay with UACC-257 melanoma. For the same compound, in the assay with M14 melanoma, the growth was 41.5%.
Regarding `Oc1ccc(Cl)c(Nc2ncnc3c2cnn3CC(Cl)c2ccc(Br)cc2)c1` (stereo not given), the growth with NCI-H226 lung was 84%; in the assay on NCI-H322M lung, 67%; in the assay on HOP-62 NSCLC it was 58.1%; with NCI-H460 lung it was 67.1%; in the assay on HOP-92 NSCLC it was 8.3% (active); in the assay with NCI-H522 lung, 52.6%. Further, the growth in the assay on A549/ATCC NSCLC was 53.9%; with 786-0 renal it was 63.9%; in the assay with COLO 205 colon it was 90.9%; with DU-145 prostate, 50.8%; in the assay on K-562 leukemia, 1.88% (active); in the assay with MALME-3M melanoma, 57.4%. In addition, the growth in the assay with MDA-MB-231 breast was 26.4%; in the assay with RXF 393 renal, -8.51% (active); with SF-268 CNS, 26.7%; in the assay with SF-295 CNS, 60.3%; with SF-539 CNS it was 29.1%; in the assay on UACC-257 melanoma it was 80.1%. Moreover, in the assay on M14 melanoma, the growth was 65.4%.

The record behind these values is PubChem BioAssay (NCI).
